In PubChem BioAssay AID1159580 (chemical genetic matrix, 2015):
Hit rate of the full screen: of about 5,500 compounds, about 2,000 (36%) were called active. Roughly 18% stayed inconclusive and do not appear here. No stated cut-off is given here; in the data, active means normalized growth mostly below about 0.91 (no sharp cut-off); inconclusive means no clear call, values can overlap the other calls; inactive means mostly above about 0.92. Some of the results follow.

Assay: chemical genetic growth profiling, strain panel (AID 1159580);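 further: tested at 20 µM; growth read once vehicle control cultures reached saturation at 30 °C; 1 = growth at the plate median or of vehicle wells; lower values mean less growth of the strain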
Settings: S. cerevisiae deletion strains, growth OD

Measured: normalized growth

Cc1scc2c1N(C(=O)CN1CCN(C)CC1)c1ccccc1NC2=O
inactive: locus YAL013W, strain DEP1, active compounds read low 0.967 | locus YAL021C, strain ccr4, active compounds read low 0.984 | locus YAL026C, strain drs2, active compounds read low 0.972 | locus YAL030W, strain snc1, active compounds read low 0.939 | locus YAL040C, strain CLN3, active compounds read low 0.985 | locus YBL061C, strain skt5, active compounds read low 0.963 | locus YBR009C, strain hhf1, active compounds read low 0.989 | locus YBR023C, strain chs3, active compounds read low 0.947 | locus YBR171W, strain sec66, active compounds read low 0.954 | locus YBR231C, strain swc5, active compounds read low 0.972 | locus YBR279W, strain paf1, active compounds read low 0.958 | locus YCL011C, strain gbp2, active compounds read low 0.954 | locus YCL016C, strain dcc1, active compounds read low 0.975 | locus YCL061C, strain MRC1 (second series), active compounds read low 1 | locus YCL069W, strain vba3, active compounds read low 0.971 | locus YCR088W, strain abp1, active compounds read low 0.969 | locus YDL005C, strain med2, active compounds read low 0.956 | locus YDL040C, strain nat1, active compounds read low 0.967 | locus YDR001C, strain nth1, active compounds read low 0.948 | locus YDR069C, strain doa4, active compounds read low 0.922 | locus YDR137W, strain rgp1, active compounds read low 0.941 | locus YDR150W, strain NUM1, active compounds read low 0.998 | locus YDR159W, strain sac3, active compounds read low 0.94 | locus YDR195W, strain ref2 0.899 | locus YDR297W, strain sur2, active compounds read low 0.974 | locus YDR334W, strain swr1, active compounds read low 0.943 | locus YDR335W, strain msn5, active compounds read low 0.955 | locus YDR363W, strain ESC2, active compounds read low 0.984 | locus YDR392W, strain spt3, active compounds read low 1.01 | locus YEL003W, strain gim4, active compounds read low 0.976 | locus YEL037C, strain rad23, active compounds read low 0.957 | locus YEL061C, strain CIN8 (second series), active compounds read low 0.96 | locus YER002W, strain NOP16, active compounds read low 1 | locus YER015W, strain faa2, active compounds read low 0.974 | locus YER016W, strain bim1, active compounds read low 0.967 | locus YER111C, strain swi4, active compounds read low 0.965 | locus YER155C, strain BEM2 (second series), active compounds read low 0.939 | locus YFR010W, strain ubp6, active compounds read low 0.95 | locus YGL167C, strain pmr1, active compounds read low 0.943 | locus YGL173C, strain kem1, active compounds read low 0.978 | locus YGL227W, strain vid30, active compounds read low 0.947 | locus YGL240W, strain doc1, active compounds read low 0.966 | locus YGL253W, strain hxk2, active compounds read low 0.965 | locus YGR078C, strain PAC10, active compounds read low 0.996 | locus YHR013C, strain ard1, active compounds read low 0.967 | locus YHR027C, strain rpn1, active compounds read low 0.966 | locus YHR030C, strain SLT2, active compounds read low 1.08 | locus YHR079C, strain IRE1, active compounds read low 1.1 | locus YHR142W, strain chs7, active compounds read low 0.942 | locus YJL092W, strain hpr5, active compounds read low 0.965 | locus YJL095W, strain BCK1 (second series), active compounds read low 0.96 | locus YJL095W, strain BCK1, active compounds read low 1.11 | locus YJL115W, strain asf1, active compounds read low 0.952 | locus YJL129C, strain trk1, active compounds read low 0.948 | locus YJL154C, strain vps35, active compounds read low 0.961 | locus YJL164C, strain tpk1, active compounds read low 0.995 | locus YJL166W, strain qcr8, active compounds read low 0.949 | locus YJL187C, strain SWE1, active compounds read low 0.968 | locus YJR066W, strain TOR1, active compounds read low 0.962 | locus YJR075W, strain HOC1, active compounds read low 0.979 | locus YKL160W, strain elf1, active compounds read low 0.981 | locus YKR026C, strain gcn3, active compounds read low 0.96 | locus YKR091W, strain srl3, active compounds read low 0.977 | locus YLL001W, strain dnm1, active compounds read low 0.968 | locus YLL026W, active compounds read low 0.949 | locus YLL041C, strain sdh2, active compounds read low 0.968 | locus YLR027C, strain aat2, active compounds read low 0.977 | locus YLR113W, strain HOG1, active compounds read low 0.977 | locus YLR221C, strain rsa3, active compounds read low 0.995 | locus YLR258W, strain gsy2, active compounds read low 0.963 | locus YLR262C, strain YPT6 (second series), active compounds read low 0.962 | locus YLR320W, strain mms22, active compounds read low 1 | locus YLR342W, strain FKS1, active compounds read low 0.98 | locus YLR357W, strain rsc2, active compounds read low 0.948 | locus YLR370C, strain arc18, active compounds read low 0.945 | locus YLR384C, strain iki3, active compounds read low 0.962 | locus YML120C, strain ndi1, active compounds read low 0.964 | locus YMR058W, strain fet3, active compounds read low 0.952 | locus YMR125W, strain sto1, active compounds read low 0.948 | locus YMR129W, active compounds read low 0.982 | locus YMR205C, strain PFK2, active compounds read low 0.967 | locus YMR231W, strain pep5, active compounds read low 0.972 | locus YMR263W, strain SAP30, active compounds read low 0.989 | locus YMR307W, strain GAS1, active compounds read low 0.981 | locus YNL071W, strain lat1, active compounds read low 0.979 | locus YNL153C, strain GIM3, active compounds read low 1 | locus YNL175C, strain NOP13, active compounds read low 1.02 | locus YNL183C, strain NPR1, active compounds read low 0.938 | locus YNL197C, strain WHI3, active compounds read low 0.979 | locus YNL209W, strain ssb2, active compounds read low 0.973 | locus YNL224C, strain SQS1, active compounds read low 1.02 | locus YNL248C, strain rpa49, active compounds read low 0.964 | locus YNL322C, strain KRE1 (second series), active compounds read low 0.967 | locus YNL322C, strain KRE1, active compounds read low 0.972 | locus YNR049C, strain mso1, active compounds read low 0.962 | locus YOR001W, strain rrp6, active compounds read low 0.972 | locus YOR070C, strain gyp1, active compounds read low 0.984 | locus YOR080W, strain dia2, active compounds read low 0.958 | locus YOR083W, strain WHI5 (second series), active compounds read low 0.995 | locus YOR083W, strain WHI5, active compounds read low 0.982 | locus YOR106W, strain vam3, active compounds read low 0.948 | locus YOR231W, strain MKK1, active compounds read low 1.05 | locus YOR265W, strain rbl2, active compounds read low 0.965 | locus YOR270C, strain vph1, active compounds read low 0.866 | locus YOR290C, strain snf2, active compounds read low 0.974 | locus YPL051W, strain arl3, active compounds read low 0.985 | locus YPL055C, strain LGE1, active compounds read low 0.962 | locus YPL078C, strain atp4, active compounds read low 0.957 | locus YPL106C, strain sse1, active compounds read low 0.936 | locus YPL240C, strain hsp82, active compounds read low 0.979 | locus YPL241C, strain CIN2, active compounds read low 1 | locus YPL256C, strain CLN2, active compounds read low 1.1
